# In the supplement of paper PMC6555819:
# Tested on: RXRa homodimer (NR concentration 180 nM)
# Experiment: PBM binding z-score (relative to random genomic background probes); higher = stronger binding; sequences stand for … in GC…GCGATTGACAGCGTAGAATGAAGG
# Procedure, shortened: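 Random background probes are the reference for binding z-scores. These scores derive from regression-normalized fluorescence on custom Agilent 4×180K protein-binding microarrays incubated 1 h with ligand-free nuclear receptor dimers. Binding was detected with antibodies against each partner (one per run).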
row,Sequence,PBM binding z-score
1,TCTATTAGTTAAAGGGCAACCGACGAGTCCGTTT,1.28
2,AGAACGAGGGCACGCTTAGTTGATAGCAGAGTAG,1.42
3,AGAATGAGGTTACCAAAGATCTGGGAAACGCTTG,2.42
4,TGTCAAAGTTCAACGGTAACGTAAGTATCCACAC,5.2
5,TTACCAAGGTGAAAGATCGTTGATGCACGCCTTG,1.06
6,CGAACTAGGTCATCCAGGACAGTGTATACATTGA,3.21
7,TCTTGTAGATCTAAGGTTAAGAAAGCCGAAGCCT,1.21
8,TCTATAAGTTGAAGGGCAACCGACGAGTCCGTTT,1.01
9,AGAACGAGGGCACCCTGAGTTGATAGCAGAGTAG,1.14
10,GCTAGTTGGTCAGTGAAAGGTCACACACCGGTCG,5.62
11,TCTAGAAGGCCAGAGGGTCACTCAAGAGGTACGG,3.03
12,TCATATTGGTAAACAGGTGAAAGTCCGTAAGTTA,0.951
13,CCTCGGAGGACAACAGGAGGTCAGAGATGCCAGA,1.95
14,GCGATTGGGGCATCAGCAGGTTACCATAACTTAA,0.323
15,CCTTACGGGTCACTGACAGGTTATAGCCTTTGGA,4.83
16,TTACCAAGGAGAGCTGAGGTCGTTGATCCAACTC,0.657
17,AGTCAAAGTCCATCTAGGTAACGTAAGATATGCT,-0.0358
18,CTAACGAGGGCATGAGTTGATAGCAAATGCCGAT,1.06
19,CCGAGTAGGTTATTGGGCATTCAGGCAACGGTGA,0.183
20,CCGACTGGGGCATGAGGTTACCATAAGCCAGCCC,1.25

row,Sequence,PBM binding z-score
1,ATCGAAAGATCGAGGTGAGTATAGAGAAAGGGAA,0.294
2,TATACCGGGTCAAAGGCCAGAGTACGAATGTCGA,5.91
3,CCTACTGTGCCAAAGGTCATTGATTCCAATGCTC,6.46
4,GGAACGAGGGCACAGTTGATAGCATCTGTCGACG,0.922
5,AGAATGAGGTTATACGTTGATCAGGGAAGAAAGT,2.12
6,ATCTGTAGGTTACATCCGGGTCATTCAGGCTATG,3.04
7,TCCATTAGTTGATTAGGGCAACCGAAACAGCGGA,0.491
8,CCTAGCAGGCCAATCTGGGTCGCTCAAGGCTTGA,0.755
9,ACTATTAGTTGAGACGAGGCCAACCGATAGGTTG,0.182
10,TAGCCTAGGTCAGAGCGGGCCAGTATACGCTATA,1.18
11,CCTCGGAGGACAAAAGGTCAGAGCTGTCCGCTTT,4.67
12,GCTGCTAGGTCAGGTTGGTCAGCTAGCGGGTACG,0.963
13,CGTCCAAGGTCAGAGAGGTCAGTTAATGCCGAGT,5.63
14,AGAACGAGGGCAATGAGTTGACAGCACGGGTGGC,1.02
15,TCATATAGGAAATACAGGTGAAAGTCGGCATCTA,1.37
16,TCGAGTACGTTAGGGGCATTCAGAATGGCGTCGA,0.3
17,CCGACTGGGGCAAGGATACCATAACGCACAGCCA,0.232
18,TCTGTTAGTTGAAGGGCAACCGACGAGTCCGTTT,0.588
19,ATCTCTAGGTAAGACTAAGTTCAGTGAAGAACGC,0.46
